Source: publication PMC5540273 (PLoS ONE, 2017)

Assays:
Conditions in all cases: concentration: 1 μM,replicates: in singlicate; n = 1
AAK1 = test system: AAK1
ABL1-nonphosphorylated = test system: ABL1-nonphosphorylated
ABL1-phosphorylated = test system: ABL1-phosphorylated
ABL2 = test system: ABL2
ACVR1B = test system: ACVR1B
ACVR1 = test system: ACVR1
ACVR2A = test system: ACVR2A
ACVR2B = test system: ACVR2B
ACVRL1 = test system: ACVRL1
ADCK3 = test system: T1, ADCK3
T1 construct: gene CABC1

ADCK4 = test system: ADCK4
AKT1 = test system: AKT1
AKT2 = test system: AKT2
AKT3 = test system: AKT3
ALK = test system: ALK
AMPK-alpha1 = test system: T2, AMPK-alpha1
T2 construct: gene PRKAA1

AMPK-alpha2 = test system: T3, AMPK-alpha2
T3 construct: gene PRKAA2

ANKK1 = test system: ANKK1
ARK5 = test system: T4, ARK5
T4 construct: gene NUAK1

ASK1 = test system: T5, ASK1
T5 construct: gene MAP3K5
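Also: KINOMEscan kinase panel screen.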

Row | SMILES | %Inh (AAK1) [%] | %Inh (ABL1-nonphosphorylated) [%] | %Inh (ABL1-phosphorylated) [%] | %Inh (ABL2) [%] | %Inh (ACVR1B) [%] | %Inh (ACVR1) [%] | %Inh (ACVR2A) [%] | %Inh (ACVR2B) [%] | %Inh (ACVRL1) [%] | %Inh (ADCK3) [%] | %Inh (ADCK4) [%] | %Inh (AKT1) [%] | %Inh (AKT2) [%] | %Inh (AKT3) [%] | %Inh (ALK) [%] | %Inh (AMPK-alpha1) [%] | %Inh (AMPK-alpha2) [%] | %Inh (ANKK1) [%] | %Inh (ARK5) [%] | %Inh (ASK1) [%]
1 | O=C(Nc1cccc(Oc2ccc3nccn3n2)c1)Nc1cccc(C(F)(F)F)c1 | 0 | 98.2 | 15 | 71 | 0 | 0 | 22 | 9 | 0 | 0 | 0 | 0 | 0 | 7 | 14 | 0 | 0 | 0 | 8 | 0
2 | CCn1c(-c2nonc2N)nc2cncc(Br)c21 [SB-738004] | 67 | 0 | 0 | 0 | 30 | 0 | 0 | 9 | 0 | 25 | 23 | 0 | 13 | 0 | 31 | 18 | 0 | 1 | 0 | 13
3 | CN(c1ccccc1CNc1nc(Nc2ccc3c(c2)CC(=O)N3)ncc1C(F)(F)F)S(C)(=O)=O | 10 | 25 | 7 | 5 | 28 | 0 | 0 | 0 | 0 | 0 | 0 | 0 | 0 | 0 | 92.4 | 74 | 70 | 0 | 92.1 | 0
4 | CN(c1cccc(CNc2nc(Nc3ccc4c(c3)CC(=O)N4)ncc2C(F)(F)F)c1)S(C)(=O)=O | 51 | 46 | 3 | 16 | 0 | 0 | 0 | 0 | 0 | 0 | 29 | 0 | 0 | 0 | 41 | 26 | 5 | 0 | 99.3 | 0
5 | NC(=O)c1ccc(-c2cc3ncnc(SCC(=O)O)c3s2)cc1 | 4 | 57 | 20 | 0 | 0 | 0 | 8 | 17 | 0 | 25 | 3 | 0 | 0 | 0 | 0 | 0 | 0 | 0 | 0 | 0
6 | CSc1nccc(-c2c(-c3ccc(F)cc3)ncn2CCCN2CCOCC2)n1.Cl [SB-217146] | 0 | 35 | 31 | 0 | 0 | 0 | 0 | 0 | 0 | 0 | 25 | 14 | 0 | 0 | 0 | 0 | 0 | 1 | 0 | 0
7 | C[C@@H]1CNc2c(sc3ccc4nc(-c5ccncc5)ccc4c23)C(=O)N1 | 49 | 38 | 11 | 0 | 0 | 0 | 1 | 30 | 10 | 0 | 0 | 0 | 18 | 22 | 33 | 20 | 0 | 0 | 0 | 90
8 | CC(=O)c1c(-c2ccncc2)[nH]c(-c2ccncc2)c1C [GW493036] | 14 | 0 | 0 | 7 | 0 | 7 | 0 | 17 | 0 | 4 | 46 | 0 | 1 | 28 | 31 | 13 | 0 | 3 | 3 | 17
9 | C[C@@H](Oc1cc(-n2cnc3cc(-c4cnn(C)c4)ccc32)sc1C(N)=O)c1ccccc1Cl [GSK580432] | 82 | 58 | 63 | 63 | 0 | 0 | 0 | 25 | 0 | 13 | 29 | 0 | 0 | 0 | 31 | 39 | 27 | 0 | 98.7 | 0
10 | O=C(Nc1ccc(Oc2ccc3nc(NC(=O)C4CC4)cn3n2)c(F)c1)c1cccn(-c2ccccc2)c1=O | 0 | 99.9 | 88 | 62 | 0 | 19 | 28 | 31 | 1 | 16 | 0 | 18 | 13 | 30 | 0 | 0 | 3 | 0 | 0 | 3
11 | COc1cc(Nc2nccc(N3CCC(NC(=O)c4cccc(C#N)c4)C3)n2)cc(OC)c1OC (stereo not drawn) [GSK1379751] | 75 | 0 | 0 | 3 | 0 | 98.8 | 0 | 0 | 0 | 4 | 50 | 0 | 0 | 0 | 14 | 0 | 0 | 24 | 26 | 0
12 | CCOC(=O)N1CCC(n2cnc(-c3ccc(F)cc3)c2-c2ccnc(N)n2)CC1 [SB-219952] | 0 | 60 | 2 | 0 | 33 | 28 | 0 | 0 | 10 | 15 | 20 | 7 | 0 | 24 | 0 | 99.8 | 4 | 0 | 0 | 0
13 | O=C1NCCc2[nH]c(-c3ccncc3)cc21 | 77 | 31 | 0 | 0 | 40 | 14 | 40 | 70 | 19 | 33 | 0 | 0 | 0 | 0 | 0 | 6 | 0 | 10 | 0 | 40
14 | Cl.Nc1n[nH]c2cc(-c3ccccn3)ccc12 [GSK2189892] | 17 | 0 | 0 | 0 | 0 | 10 | 0 | 6 | 0 | 11 | 17 | 0 | 0 | 0 | 16 | 0 | 1 | 0 | 0 | 0
15 | Cn1ccc2ncnc(Oc3ccc(NC(=O)Nc4cccc(C(F)(F)F)c4)c(F)c3)c21 | 15 | 88 | 51 | 29 | 0 | 0 | 32 | 36 | 7 | 18 | 0 | 23 | 0 | 0 | 20 | 0 | 0 | 0 | 5 | 5
16 | COc1cccc(OC)c1C(=O)Nc1cccc(-c2nn3ccccc3c2-c2ccnc(Nc3cccc(F)c3)n2)c1 [GSK361065] | 0 | 28 | 18 | 100 | 15 | 17 | 7 | 27 | 7 | 0 | 0 | 4 | 0 | 0 | 0 | 25 | 4 | 93.2 | 0 | 22
17 | O=C(Nc1n[nH]c2cc(-c3ccco3)ccc12)C1CC1 [SB-737447] | 100 | 37 | 28 | 0 | 5 | 0 | 9 | 0 | 0 | 8 | 7 | 0 | 0 | 0 | 7 | 3 | 0 | 27 | 0 | 0
18 | COc1cc2c(Nc3ccc(NC(=O)c4ccccc4)cc3)ncnc2cc1OCCCN1CCOCC1 [GSK301329] | 0 | 16 | 0 | 20 | 0 | 0 | 0 | 0 | 0 | 10 | 0 | 0 | 0 | 0 | 9 | 0 | 0 | 17 | 28 | 0
19 | COC(=O)c1cccc(NC(=O)NC2CCN(c3ccnc(NCc4ccc(F)cc4)n3)CC2)c1 [GSK1379860] | 0 | 0 | 0 | 14 | 0 | 0 | 0 | 23 | 0 | 5 | 18 | 0 | 0 | 0 | 30 | 0 | 0 | 0 | 10 | 0
20 | C[C@@H](Oc1cc(-n2cnc3ccc(-c4ccncc4)cc32)sc1C(N)=O)c1ccccc1Cl [GSK483724] | 60 | 0 | 0 | 21 | 0 | 32 | 0 | 0 | 0 | 52 | 76 | 41 | 22 | 0 | 20 | 8 | 12 | 17 | 0 | 10
21 | Cl.c1ccc(Oc2ccc(Nc3ccnc4cc(-c5ccc(CN6CCNCC6)o5)ccc34)cc2)nc1 [GW567142] | 2 | 99.7 | 84 | 42 | 0 | 0 | 0 | 41 | 0 | 0 | 18 | 0 | 0 | 0 | 15 | 0 | 0 | 0 | 12 | 0
